This is part of a sample that, as a whole, favours compounds with a hit. Of some 79,000 tested, about 15% had one in any assay. Calls of active or inactive are those of the source. Cut-off read from the data, not from the text of the source: active = growth inhibition above about 70%; inactive = the rest.

The test in a line: NCI Yeast Anticancer Drug Screen. Data for the cln2 rad14 strain (AID 165).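 Note: 0% = growth equal to vehicle treated cultures.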 As to conditions: S. cerevisiae cln2 rad14 strain, at 50.0 µM (retest, dose inferred, filed as 5.0), stronger effect = higher value. Put shortly:
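Strain: cln2 rad14 yeast, altered in cell cycle control and DNA damage repair. Read-out: growth inhibition vs vehicle.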
Regarding `C/C(=N/Nc1ccc([N+](=O)[O-])cc1[N+](=O)[O-])C1=CCC(C(C)(C)C)CC1` (stereo not given), the growth inhibition was -1% (inactive). For the compound `Cc1ccc(C)c(N2C(=O)C(=O)C(c3nc4ccccc4o3)/C(=N\NC(=O)c3ccccc3O)C2=O)c1` (stereo not given), the growth inhibition is 33% (inactive).

As for `O=C(/C=C/C=C/c1ccccc1)c1ccco1`, the growth inhibition is 28% (inactive). For the compound `O=C1CCC(=O)c2c1c(O)c1ccncc1c2O`, the growth inhibition is 99% (active). Next, `CNC(=O)OC(C)CN1c2ccccc2Sc2ccc(Cl)cc21` (stereo not given): 98% (active). `c1coc(C2=Nc3cccc4cccc(c34)N2)c1`: the growth inhibition was 65% (inactive). Next, `CCOC(=O)[C@]12CCC[C@@]1(O)NC(=O)c1cnccc12`: 7% (inactive). Turning to `Cc1cccc(C)c1N1C(=O)C2Nc3ccccc3SC2C1=O` (stereo not given), the growth inhibition is 90% (active). Then `CCc1cccc(C(C)(C)C)c1NC(=S)N/C=C(\c1ccccc1)S(=O)Cc1ccccc1` (stereo not given), with 45% (inactive); and `CC(=O)Nc1ccc(-c2cnc3ccccc3c2)cc1`, with -6% (inactive); and `OCC(CO)C1c2cccc3ccc4cccc1c4c23`, with 37% (inactive).

On to `O=C1CC(=S)NC(=S)N1`, for which the growth inhibition is -6% (inactive). Then `Cc1c2ccnc(C(N)=O)c2c(C)c2c1[nH]c1ccccc12`, with 79% (active).

For `CCC(=O)Sc1ccccc1C(=O)Nc1ccc(Cl)cc1`, the growth inhibition is 62% (inactive). Next, `O=C(O)c1c(Cl)c(Cl)c(Cl)c(Cl)c1-c1c2cc(I)c(=O)c(I)c-2oc2c(I)c(O)c(I)cc12`: 97% (active); `C=C/C=C/CC=C`: -50% (inactive); `Cc1ccccc1N1CCN(c2c3c(nc4ccccc24)CCCCC3)CC1`: 95% (active). Next, `N/N=C(\N)c1ccc2ccc3cccnc3c2n1`: 62% (inactive). Take `CCCCCC(CCCCC)C(=O)O`: the growth inhibition is 50% (inactive).

For `O=Cc1cc(S(=O)(=O)c2ccc(O)c(C=O)c2)ccc1O`, the growth inhibition is 25% (inactive). Next, `Cc1ccc(C)c(N2C(=O)C(=O)C(c3nc4ccccc4o3)C(=O)C2=O)c1`: 99% (active); `COC(=O)c1cc(C)c2sc3ccccc3c2c1C`: 16% (inactive). Then `O=C1NC(=O)N(c2ccc(Cl)c(Cl)c2)C1=O`, with 5% (inactive); and `Clc1ccc2oc(N3CCCCC3)nc2c1`, with 6% (inactive). Regarding `Cc1ccc(N=NC(C(=O)c2ccccc2)C(=O)c2ccccc2)cc1`, the growth inhibition was 94% (active).
